# In PubChem BioAssay AID1962 (The Scripps Research Institute Molecular Screening Center, 2009):
# “And” between values parts separate entries of the source, which are not always exact repeats. Equal values may be shown once. The whole screen tested about 300,000 compounds, of which about 2,500 (0.83%) were called active. What follows is part of a selection rich in actives, with near analogues and random picks from the rest. A number with no mark means an inactive call.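 The calls were made as follows: active = inhibition above the mean of all tested compounds plus 3 SD, set per screening campaign (cut at about 24% in these data); inactive = the rest.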
# Test system: tRNA 2'-phosphotransferase TPT1 (Candida albicans SC5314)
# Experiment: tRNA 2'-phosphotransferase blockers, C. albicans – biochemical, fluorescence polarization, primary screen (AID 1962);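 also: plate controls were DMSO alone for no effect and ferristatin control at 100 nM for full effect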
# Conditions: recombinant caTPT1, FP RNA substrate dephosphorylation; at 5 µM; active compounds read high
row,SMILES,inhibition
1,COc1ccc(CN2C(=O)NC(=O)/C(=C\c3ccc(OC)c(OC)c3OC)C2=O)cc1,10.5%
2,CN(C)CCCN=Cc1c(O)n(Cc2ccco2)c(=O)[nH]c1=O,1.6%
3,COc1ccc(N2C(=O)/C(=C/c3ccco3)C(=O)NC2=S)cc1,36.7% (active)
4,CCCCC(=O)N/N=C/c1c(O)n(-c2ccccc2)c(=O)[nH]c1=O,-0.86%
5,CC(C)n1c(=O)c(C=Nc2ccc(Br)cc2)c(O)n(Cc2ccco2)c1=O,27.9% (active)
6,CN(C)C(=O)Oc1cc(OC(=O)N(C)C)cc(C(O)CNC(C)(C)C)c1 (stereo unspecified),-1.53% and -2.15%
7,CN(c1ccccc1)c1ccc([N+](=O)[O-])c2nonc12,14.5%
8,CCCCC(=O)N/N=C/c1c(O)n(CC)c(=S)n(CC)c1=O,156% (active)
9,CC(C)(C)c1ccc(CN2C(=O)CN=C(c3ccccc3)c3ccccc32)cc1,2.92%
10,CCC1(C)CC(CCNCc2ccc(N(C)C)cc2)(c2ccc(F)cc2)CCO1 (stereo unspecified),1.22%
11,CNC(=O)Nc1ccc(C(O)(C(=O)OC)C(F)(F)F)cc1 (stereo unspecified),0.47%
12,CC1CCCCN1Cc1cccnc1 (stereo unspecified),-4.61%
13,COc1ccc(C2N3CC(C)(C)CN23)cc1 (stereo unspecified),0.1%
14,O=C(COc1ccc2ccccc2c1)N1CCN(Cc2ccncc2)CC1,-1.1%
15,CCOC(=O)c1c(C)c(C(=O)N2CCC3(CC2)OCCO3)c(C)n1CC,1.34%
16,O=C1N=c2ccccc2=C/C1=C\c1c(O)[nH]c(=S)[nH]c1=O,-1.76%
17,O=C(N/N=C/c1c(O)n(Cc2ccccc2)c(=O)[nH]c1=O)c1ccccc1,2.3%
18,COc1cccc(N2C(=O)NC(=O)/C(=C\c3cn(C)c4ccccc34)C2=O)c1,-73.3%
19,Cn1c(O)c(C=Nc2ccc3c(c2)CCC3)c(=O)n(C)c1=O,-3.76%
20,CCOc1ccc(-c2cc(C)[n+](CCN(CC)CC)c(-c3ccc(OCC)cc3)c2)cc1,-0.45%
21,Cc1cc(/C=C2/C(=O)NC(=O)N(Cc3ccco3)C2=O)c(C)n1-c1ccc(C(=O)O)cc1,22.2%
